Data on 28 compounds can be found in PubChem BioAssay (NCI).

Experiment in all cases: NCI-60 one-dose screen, 48 h (100 = growth as untreated, 0 = no growth, -100 = all killed)
Settings in all cases: 10 µM unless noted

Experiment [1] concerns DU-145 prostate.
Experiment [2] has as its system K-562 leukemia.
Experiment [3] relates to MALME-3M melanoma.
In experiment [4] the test system is MDA-MB-231 breast.
Experiment [5] has as its system RXF 393 renal.
Experiment [6] deals with SF-268 CNS.
In experiment [7] the test system is SF-295 CNS.
Experiment [8] relates to SF-539 CNS.
Experiment [9] has as its system UACC-257 melanoma.
For experiment [10], the system named is M14 melanoma.

SMILES strings stand for the structures. The panel holds about 83,000 compounds, 20% with a hit somewhere; the sample as a whole holds those more often.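 Step 1: grow cells in 96-well plates. Step 2: add test compound at a single concentration. Step 3: incubate 48 h. Step 4: record percent growth.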 Unmarked numbers belong to inactive results. The source made the active and inactive calls. The calls were made as follows: active = growth percent below 10; inactive = the rest.

Consider `CC1CCCCN1S(=O)(=O)c1ccc(CN=C=S)cc1` (stereo not given), for which the growth in [1] is 63.8%; in [2], 9.18% (active); in experiment [3] it was 87.1%; in experiment [4], 51.1%; in experiment [5] it was 51.9%; in experiment [6], 91.1%. In addition, the growth was 99.6% in experiment [7], 78.3% in experiment [8], 79.9% in [9] and 42% in [10].
With `O=C(c1cnn2c1NC(c1ccc(F)cc1)C2)N1CCCCC1` (stereo not given), the growth in [1] was 103%; in experiment [2], 103%; in experiment [3] it was 97.7%; in experiment [4], 106%; in experiment [5], 111%; in [6], 96.7%. The growth in experiment [7] is 103%; in experiment [8], 97.8%; in experiment [9], 96.3%; in experiment [10] it was 101%.
On to `Clc1cccc(Cl)c1Nc1ccc2nnc(-c3ccncc3)n2n1`, for which the growth in experiment [1] is 111%; in experiment [2], 57.1%; in experiment [3], 98.2%; in experiment [4], 114%; in experiment [5], 109%; in [6] it was 107%. The growth was 96% in experiment [7], 95.7% in [8], 97.8% in [9] and 99.1% in experiment [10].
As to `COc1ccc(-c2nc3sccn3c2/C=C/C(=O)c2cc(OC)c(OC)c(OC)c2)cc1OC`, the growth in [1] is 6.29% (active); in [2], 13.9%; in [3], 37.7%; in experiment [4], 31.7%; in experiment [5], -1.12% (active); in experiment [6] it was 28.2%. Further, the growth in experiment [7] was 5.22% (active); in [8] it was 24.6%; in experiment [9] it was 24.5%; in [10] it was 7.09% (active).
In the case of `Nc1cc2[nH]c(=O)c3ccccc3c2cc1Br`, the growth in experiment [1] is 77%; in experiment [2], 95%; in [3], 102%; in experiment [4], 53.2%; in experiment [5] it was 85.4%; in experiment [6] it was 86.3%. Further, the growth in experiment [7] was 95.6%; in experiment [8], 74.6%; in [9], 109%; in [10], 83.3%.
As to `Brc1ccc(SCN(CSc2ccc(Br)cc2)Cc2ccccc2)cc1`, the growth in experiment [1] is 96.8%; in experiment [2], 81.5%; in [3], 104%; in experiment [4] it was 39.8%; in experiment [5], 89.9%; in experiment [6] it was 45.4%. In addition, the growth was 52.3% in experiment [7], 49.8% in experiment [8], 93.1% in [9] and 73.7% in experiment [10].
Turning to `COc1ccc(OC)c(/C=C2\Oc3cc(O)ccc3C2=O)c1`, the growth is 77.5% in [1]; 93.2% in [2]; 76% in experiment [3]; 103% in [4]; 80.5% in experiment [5]; 87.3% in experiment [6]. The growth is 98.6% in [7], 95.4% in [8], 103% in [9] and 73.2% in experiment [10].
`Cc1ccc(S(=O)(=O)N2CCc3ccc(O)c4c3C2Cc2ccc3c(c2-4)OCO3)cc1` (stereo not given): the growth was 10.3% in [1]; 15.1% in experiment [2]; 61.8% in experiment [3]; 6.15% (active) in [4]; 0.195% (active) in experiment [5]; 37.2% in experiment [6]. Besides, the growth in experiment [7] was 14.3%; in [8] it was 3.96% (active); in [9], 45.6%; in experiment [10] it was 5.43% (active).
For `FC(F)(F)Oc1ccc2c(c1)C[C@H]1C[C@@H](c3ccoc3)N2O1`, the growth is 110% in experiment [1]; 91.8% in experiment [2]; 109% in experiment [3]; 93.9% in experiment [4]; 134% in [5]; 126% in experiment [6]. Moreover, the growth in [7] was 91.2%; in experiment [8], 93.9%; in [9] it was 87.4%; in experiment [10], 117%.
As to `COc1ccc(/C=N/OCC(O)CN2CCC(O)CC2)cc1OC1CCCC1` (stereo not given), the growth in [1] is 109%; in [2] it was 100%; in [3], 108%; in [4], 99.7%; in experiment [5] it was 115%; in experiment [6] it was 94.7%. For the same compound, the growth was 104% in experiment [7], 101% in [8], 109% in [9] and 94.3% in [10].
Take `Cc1nc2cc(Nc3nc(Nc4ccc(F)cc4)nc(N4CCCC4)n3)ccc2n1Cc1ccccc1`: the growth is -41.5% (active) in experiment [1]; 0.0326% (active) in experiment [2]; -61.6% (active) in experiment [3]; -59.7% (active) in experiment [4]; -83.5% (active) in experiment [5]; -26.3% (active) in experiment [6]. For the same compound, the growth in experiment [7] was -26.8% (active); in experiment [8], -25% (active); in experiment [9], -22.7% (active); in experiment [10], -48.1% (active).
Regarding `COC(=O)c1c2c(c(C)[n+]([O-])c1C)C(=O)C=C(NCc1cccc(Cl)c1)C2=O`, the growth is -98.3% (active) in experiment [1]; -1.12% (active) in experiment [2]; -96.9% (active) in experiment [3]; -27.3% (active) in experiment [4]; -32.1% (active) in [5]; -0.347% (active) in experiment [6]. Further, the growth in experiment [7] is -96% (active); in [8], -91.7% (active); in experiment [9], -88.5% (active); in experiment [10], -79.6% (active).
For the compound `Cc1nc2ccc(Cl)cc2n1C`, the growth in experiment [1] was 115%; in experiment [2] it was 92.4%; in experiment [3] it was 106%; in experiment [4], 118%; in [5], 101%; in [6], 103%. Further, the growth in [7] was 104%; in [8] it was 106%; in experiment [9], 100%; in [10], 106%.
`NS(=O)(=O)c1ccc(C(=O)N/N=C(\CS(=O)(=O)c2ccccc2)c2cc3cc(Br)ccc3o2)cc1`: the growth in experiment [1] is 101%; in [2], 106%; in experiment [3] it was 90.5%; in experiment [4] it was 73.7%; in experiment [5], 74.7%; in [6], 73.3%. Besides, the growth in experiment [7] was 101%; in experiment [8], 80.6%; in [9], 94.8%; in experiment [10], 111%.
As for `O=C(N/N=C/c1ccc(F)cc1)c1[nH]c2ccc(I)cc2c1-c1ccccc1`, the growth is 15.7% in experiment [1]; 75.4% in [2]; 71.5% in experiment [3]; 16.5% in [4]; 39.6% in [5]; 34.6% in [6]. Further, the growth was 22.1% in experiment [7], -18.1% (active) in experiment [8], 93.3% in experiment [9] and 28.4% in experiment [10].
Consider `COc1cc(/C=C2\C(=O)N(c3c(Cl)cccc3Cl)c3ccccc32)cc(OC)c1O`, for which the growth was 36.8% in experiment [1]; 8.62% (active) in [2]; 133% in experiment [3]; 72.4% in experiment [4]; 90.4% in experiment [5]; 40.9% in [6]. In addition, the growth in experiment [7] was 8.15% (active); in experiment [8], 45.1%; in [9], 46.1%; in experiment [10], 39.2%.
For the compound `N#Cc1c(-c2cccc(F)c2)cc(-c2ccc(Br)s2)[nH]c1=O`, the growth in experiment [1] is 90.1%; in [2], 24.5%; in experiment [3], 67.2%; in experiment [4] it was 79.7%; in experiment [5] it was 87.3%; in [6], 83.1%. Moreover, the growth in experiment [7] was 73.4%; in [8] it was 83.6%; in [9], 87.4%; in experiment [10] it was 39.8%.
Regarding `COc1cc(/C=C2\C(=O)Nc3ccccc32)cc(OC)c1O`, the growth in experiment [1] was 92.5%; in experiment [2], 7.58% (active); in [3], 118%; in experiment [4] it was 63.1%; in experiment [5] it was 71.3%; in experiment [6], 78.3%. The growth in experiment [7] was 60.6%; in [8], 68.8%; in [9], 62.6%; in experiment [10] it was 53.6%.
Take `Nc1cccc2c(=S)c3ccccc3[nH]c12`: the growth in experiment [1] was 113%; in [2], 91%; in experiment [3], 102%; in experiment [4] it was 68.3%; in experiment [5] it was 95.1%; in [6], 92.5%. In addition, the growth in experiment [7] was 97.3%; in experiment [8], 96.9%; in experiment [9], 99%; in experiment [10], 102%.
With `COc1ccc(OC2=CC(=O)c3ccc(C)nc3C2=O)cc1`, the growth in [1] is 102%; in experiment [2], 43.5%; in experiment [3], 128%; in experiment [4], 90.1%; in [5], 88.9%; in [6] it was 79.2%. Moreover, the growth is 96.8% in experiment [7], 89.6% in experiment [8], 93.8% in experiment [9] and 87.3% in experiment [10].
`N#C/C(=C\c1ccc[nH]1)c1cc2ccccc2[nH]1`: the growth in [1] is 80%; in [2] it was 42.5%; in [3] it was 88%; in [4] it was 59.7%; in experiment [5] it was 92.5%; in experiment [6], 78.1%. In addition, the growth in experiment [7] is 53.7%; in experiment [8], 79.7%; in [9], 69.9%; in experiment [10] it was 80.3%.
Consider `Fc1ccccc1Nc1ccc2nnc(-c3ccncc3)n2n1`, for which the growth is 110% in experiment [1]; 93.4% in experiment [2]; 103% in experiment [3]; 101% in experiment [4]; 113% in experiment [5]; 101% in experiment [6]. Besides, the growth in experiment [7] was 112%; in experiment [8], 106%; in experiment [9] it was 105%; in [10] it was 104%.
In the case of `Cc1cccc2c(=O)c3c(sc12)c(NCCCN)nc1ccccc13`, the growth in experiment [1] is -19.8% (active); in experiment [2], -34.6% (active); in experiment [3], 13.9%; in experiment [4], -32.4% (active); in experiment [5], 31.5%; in experiment [6] it was 46.2%. Besides, the growth in experiment [7] is 68%; in experiment [8], 38.4%; in experiment [9], 81.9%; in [10] it was -19.7% (active).
On to `COc1cc(/C=C/C(=O)CC(=O)/C=C/c2cc(Br)c(OC)c(OC)c2)cc(Br)c1OC`, for which the growth in experiment [1] was 108%; in [2], 73.3%; in [3], 96.6%; in experiment [4], 101%; in experiment [5] it was 114%; in [6] it was 104%. The growth was 102% in experiment [7], 102% in experiment [8], 93.1% in experiment [9] and 96.9% in experiment [10].
With `COc1cccc(C2CC(=O)Nc3cc4c(cc32)CCC4)c1OC` (stereo not given), the growth is 51.9% in experiment [1]; 14.1% in experiment [2]; 55.7% in [3]; 60.3% in experiment [4]; 57% in experiment [5]; 66.2% in [6]. For the same compound, the growth was 29% in experiment [7], 60.7% in experiment [8], 71.7% in [9] and 25.5% in [10].
As to `COC(=O)CCC(=O)c1ccccc1`, the growth in [1] was 106%; in experiment [2], 96.9%; in experiment [3], 158%; in experiment [4], 111%; in experiment [5] it was 139%; in experiment [6] it was 107%. Further, the growth was 91.8% in experiment [7], 99.9% in experiment [8], 106% in experiment [9] and 103% in experiment [10].
`CN1CCc2cccc3c2C1Cc1ccc(O)c(O)c1-3` (stereo not given): the growth was 96.3% in [1]; 64.3% in experiment [2]; 83.1% in experiment [3]; 65.7% in experiment [4]; 91.1% in experiment [5]; 87.6% in [6]. Moreover, the growth in [7] was 97.8%; in experiment [8], 84.2%; in [9], 103%; in [10], 76.1%.
As for `COc1ccc(-c2cc(=O)oc3c4c(ccc23)OCN(Cc2ccc(F)cc2)C4)cc1`, the growth was 73.4% in experiment [1]; 24.3% in [2]; 77.1% in [3]; 58.9% in experiment [4]; 57% in experiment [5]; 82% in [6]. For the same compound, the growth in experiment [7] was 27.3%; in experiment [8] it was 74.7%; in experiment [9] it was 39.6%; in [10] it was 54.6%.
